High-throughput results from PubChem BioAssay.
Sampled rows, rich in hits. Any-hit rate of the full collection: about 2.1%.
PrPC surface inh: inhibitors of human cell surface prion protein PrPC | inhibition, % at 13.8 µM | 370,000 compounds, 0.43% hits | AID 720596 | TR-FRET read-out; in the data active means inhibition above about 24%
PfHsp40 yeast: rescue of PfHsp40-mediated yeast toxicity | S. cerevisiae expressing PfHsp40, growth rescue, ATP luminescence | growth rescue, % at 12.5 µM | 340,000 compounds, 0.68% hits; in the data active means growth rescue above about 28%, passing the limit was not always enough; inconclusive means no clear call, values can overlap the other calls;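 further: yeast W303a lacking pdr1 and pdr3 grown in galactose medium; growth measured after three days at 30 °C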
PrP UTR inh: inhibition of PrP 5' UTR reporter expression | cell-based PrP 5' UTR mRNA reporter, plate reader | AID 488862 | inhibition, % (test concentration not listed) | 340,000 compounds, 0.35% hits; in the data active means inhibition above about 52%
CCHF vOTU inh-1: blocks the CCHF virus ovarian tumor domain protease; CCHFV vOTU protease, Pep-AMC fluorescence; inhibition, % at 11.5 µM; 370,000 compounds, 0.55% hits; AID 651958
Sa ugtP lethal: growth inhibition of S. aureus ugtP deletion strain; S. aureus RN4220 ugtP deletion, OD600 growth, 16 h; growth inhibition, % (concentration not given with the values); 330,000 compounds, 0.54% hits; in the data active means growth inhibition above about 68%
RN4220 kill: S. aureus RN4220 growth inhibition; 330,000 compounds, 0.33% hits; inhibition, % (no concentration beside the values); OD600, 16 h; in the data active means inhibition above about 85%
CCHF vOTU inh-2: CCHFV vOTU protease inhibition, confirmation; shares compounds with CCHF vOTU inh-1; Recombinant CCHFV vOTU, Pep-AMC fluorescence; inhibition, % at 11.5 µM; 1,900 compounds, 17% hits
Hits are given with their value; - = inactive; ? = inconclusive; . = no result shown. Unless noted, no stated cut-off is given here; in the data, active means inhibition above about 30%; inactive means the rest.

SMILES	PrPC surface inh	PfHsp40 yeast	PrP UTR inh	CCHF vOTU inh-1	Sa ugtP lethal	RN4220 kill	CCHF vOTU inh-2
O=c1[nH]ncc(N/N=C\c2ccncc2)c1Cl	-	-	-	34	.	.	-
CSc1ccccc1NC(=O)CN(C)C(=O)COc1cccc2cccnc12	-	-	-	33.2	-	-	-
COc1cc(C=C2C(=O)C=CC2=O)ccc1O	-	.	.	41.4	.	.	-
CCSc1nc(-c2ccccc2)cc(=O)[nH]1	-	-	-	31	-	-	-
CS(=O)(=O)c1ccc(N2CCN(S(=O)(=O)c3cccs3)CC2)c([N+](=O)[O-])c1	-	-	-	35	-	-	-
COc1ccccc1C1C(=C(O)c2ccccc2)C(=O)C(=O)N1CCO (stereo not drawn)	.	.	.	.	-	-	.
O=C(O)c1cccc(Nc2ccncc2[N+](=O)[O-])c1	-	-	-	30	-	-	-
CC(=O)C1CCC2C3CC(C)C4=CC(=O)CC[C@]4(C)C3C(O)C[C@]12C (stereo partly drawn)	.	.	.	.	-	-	.
O=C(NCc1ccc(F)cc1)Nc1nnc([C@@H]2C[C@H](O)[C@@H](CO)O2)s1	-	.	.	34	.	.	-
C#CCOc1ccc(/C=C2/C(=O)N(c3cccc(C(=O)O)c3)N=C2C)cc1OC	-	-	-	35	.	.	-
CCCC(=O)O[C@]1(C(=O)COC(C)=O)CCC2C3CC(F)C4=CC(=O)C=C[C@]4(C)[C@@]3(F)C(O)C[C@@]21C (stereo partly drawn)	.	.	.	.	-	-	.
O=C(c1ccc(CS(=O)(=O)c2ccc(Br)cc2)o1)N1CCOCC1	-	-	-	-	-	-	.
COC(=O)c1c(NC(=O)c2ccco2)sc(C(=O)N(C)C)c1C	-	-	-	32	-	-	-
Cc1ccc(-c2ccc(/C=N/N=C3/NC(=O)C(CC(=O)O)S3)o2)c([N+](=O)[O-])c1 (stereo not drawn)	-	-	-	-	.	.	.
CC(=NNC(=O)Cn1cnc2ccccc21)c1cccs1	.	.	.	.	-	-	.
COc1ccc(N)c2c1OCCC2=O	-	-	-	57	-	-	-
CCOc1ccc(Cl)cc1C=NNC(=O)CNC(=O)c1ccccc1	.	.	.	.	-	-	.
CC(NS(=O)(=O)C=Cc1ccccc1)c1ccccc1 (stereo not drawn)	.	.	.	.	-	-	.
O=C(O)CC1S/C(=N/N=C/c2ccc(-c3ccccc3[N+](=O)[O-])o2)NC1=O (stereo not drawn)	-	-	-	36	.	.	-
O=C(O)c1cc(NN=Cc2ccc(N3CCOCC3)s2)ccc1Cl	.	.	.	.	-	-	.
CC(=NNC(=O)Cc1csc(N2CCOCC2)n1)c1ccccc1	.	.	.	.	-	-	.
O=C(CCC(=O)NN=Cc1ccc(Br)o1)NN=Cc1ccc(Br)o1	.	.	.	.	-	-	.
Cc1cc(C(=O)N/N=C2\CC(=O)c3ccccc32)c(C)n1-c1ccc(F)cc1	-	-	-	61.4	.	.	-
O=c1cc(C(F)(F)F)nc(SCc2cccc3ccccc23)[nH]1	-	-	-	31	-	-	-
CC1=NN(c2ccc(C)cc2C)C(=O)C1C(c1ccccc1O)C1C(=O)N(c2ccc(C)cc2C)N=C1C (stereo not drawn)	-	-	-	43.7	-	-	-
SMILES	PrPC surface inh	PfHsp40 yeast	PrP UTR inh	CCHF vOTU inh-1	Sa ugtP lethal	RN4220 kill	CCHF vOTU inh-2
O=C(NN=Cc1coc2ccccc2c1=O)c1ccc(Cl)cc1	.	.	.	.	-	-	.
CCCCCCCN1CCC(=O)N(C(CO)Cc2ccccc2)CC1 (stereo not drawn)	.	.	.	.	-	-	.
CCN(C(=O)c1cc2cc(OC)ccc2oc1=O)c1cccc(C)c1	-	-	-	-	-	-	.
COc1cc(C2CC=C(C(=O)O)C(c3ccc(Cl)cc3)N2S(=O)(=O)c2ccc(C)cc2)cc(OC)c1OC (stereo not drawn)	.	.	.	.	-	-	.
CC(=NNC(=O)C(=O)Nc1cc(C)ccc1C)c1ccncc1	.	.	.	.	-	-	.
CC(CC(=O)N1CCN(S(=O)(=O)c2ccc(Cl)cc2)CC1)n1cncn1 (stereo not drawn)	-	-	-	-	-	-	.
OC(c1ccc(Cl)c(F)c1)c1ncc(-c2cccc(C(F)(F)F)c2)[nH]1 (stereo not drawn)	-	.	.	36	.	.	-
O=c1[nH]ncc(N/N=C\c2cccs2)c1Cl	-	-	-	30	.	.	-
Cc1ccc(/C=[N+](\[O-])c2ccc(N(C)C)cc2)c2nsnc12	-	.	-	56	-	-	-
CC(=NNC(=O)CCC(=O)NCc1ccccc1)c1ccco1	.	.	.	.	-	-	.
CCCN(CC(=O)Nc1ccccc1C)C(=O)C1CCN(S(=O)(=O)c2ccc3c(c2)OCCO3)CC1	-	-	-	35	-	-	-
O=C(NCc1ccc2c(c1)OCO2)c1ccc(N2CCCCCC2)c([N+](=O)[O-])c1	-	-	-	-	-	-	.
COC(=O)C1=C(C)N(Cc2ccc(C(F)(F)F)cc2)C(=NCc2ccc(OC)cc2)NC1c1ccccc1 (stereo not drawn)	-	.	.	30	.	.	-
CC1C(=O)NN=C1C(=O)NN=Cc1ccc(O)cc1O (stereo not drawn)	.	.	.	.	-	-	.
CCCC(=O)NC(c1ccc(C(C)C)cc1)c1ccc2cccnc2c1O (stereo not drawn)	-	-	-	-	.	.	.
O=C1Cc2ccccc2C(=O)N1CCc1ccccc1	-	-	-	100	-	-	102
Nc1nc(-c2ccccc2)nc2sc3c(c12)CCCC3	-	-	-	30	-	-	-
Cc1onc(-c2ccccc2)c1C(=O)N/N=C/c1ccc(O)c([N+](=O)[O-])c1	-	-	-	33	.	.	-
CCCNS(=O)(=O)c1ccc(Oc2ncc(C(F)(F)F)cc2Cl)cc1	-	-	-	30.8	-	-	-
CC1=C(CC(=O)c2ccccc2)C(=O)c2ccccc2C1=O	-	-	-	40	-	-	34
O=C(CN1C(=O)c2ccccc2S1(=O)=O)c1ccccc1F	-	-	-	-	-	-	.
COc1ccc2c(c1)OCC1C2N2C(=O)CNC(=O)[C@@]2(C)C1c1ccccc1 (stereo partly drawn)	.	.	.	.	-	-	.
S=c1[nH]nc(-c2ccccc2)o1	-	-	-	-	-	-	.
CCCCCn1c(N)c(C(=O)NCc2cccs2)c2nc3ccccc3nc21	-	.	.	-	-	-	.
O=C1c2ccccc2C(=O)C1c1nccc2ccccc12	-	-	-	-	-	-	.
CC1(C(=O)NCc2cccc(C(F)(F)F)c2)CCN1Cc1ccc(-c2ccccc2)o1 (stereo not drawn)	-	.	.	33.9	.	.	-
CC(C)CC(=O)NC(=S)Nc1ccccc1N1CCCC1	-	-	-	31	-	-	-
COC(=O)C1=C(c2ccc(OC(F)(F)F)cc2)CC2CCC1N2C(=O)NCc1cc(C)oc1C(F)(F)F (stereo not drawn)	.	.	.	.	-	-	.
Cc1ccc2c(c1)C1C(CO2)C(c2ccccc2)[C@]2(C)C(=O)N(Cc3ccco3)CC(=O)N12 (stereo partly drawn)	.	.	.	.	-	-	.
